Measured values: PubChem BioAssay (EPA / NIEHS)
Calls of active or inactive are those of the source. Rule for the calls: active = hit-call score of the fitted dose curve at least 0.9, where 1 is the maximum; inactive = score below 0.9.

Tests used:
Details in all cases: mRNA level, 48 h; actives raise or lower the signal
[1] = read-out: Potassium channel subfamily K member 1 (KCNK1), KCNK1 (gene 3775); assay: LTEA_HepaRG_KCNK1: Life Technologies and Expression Analysis (LTEA) Assay for Potassium channel subfamily K member 1 (KCNK1) using HepaRG (AID 2283511)
How it was run: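 Human HepaRG cultures receive test chemicals for 48 h in 0.5% DMSO, top concentration 100 uM with half-log dilutions. Induction or suppression of KCNK1 mRNA relative to DMSO is derived by bidirectional fitting of qRT-PCR data.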

[2] = read-out: Keratin 19 (KRT19), KRT19 (gene 3880); assay: LTEA_HepaRG_KRT19: Life Technologies and Expression Analysis (LTEA) Assay for Keratin 19 (KRT19) using HepaRG (AID 2283512)
How it was run: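 KRT19 transcript measured by TaqMan qRT-PCR, referenced to three housekeeping genes, after HepaRG cells received test chemicals for 48 h. Eight half-log concentrations, top 100 uM, 0.5% DMSO vehicle; increases and decreases both fitted.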

[3] = read-out: JUN Transcription Factor, JUN (gene 3725); assay: LTEA_HepaRG_JUN: Life Technologies and Expression Analysis (LTEA) Assay for JUN Transcription Factor using HepaRG (AID 2283513)
Experimental: LTEA_HepaRG is a cell based, multiplexed-readout assay that uses HepaRG, a human liver cell line, with measurements taken at 48 hours after chemical dosing on a 96-well plate.LTEA_HepaRG_JUN is one of 102 assay component(s) measured in the LTEA HepaRG cell culture assay. It is a marker of Cell proliferation, survival, death.Data from the assay component LTEA_HepaRG_JUN was analyzed into 1 endpoint. This assay endpoint, LTEA_HepaRG_JUN, was analyzed with bidirectional fitting relative to DMSO as the negative control and baseline of activity. Using a type of inducible reporter, measures of mRNA induction for gain or loss-of-signal activity can be used to understand regulation of transcription factor activity. To generalize the intended target to other relatable targets, this assay endpoint is annotated to the dna binding intended target family, where the subfamily is basic leucine zipper.
A total of 1060 chemcials from the ToxCast library were tested in eight-point concentration-response experiments. Cell culture and cytotoxicity assays were conducted at Thermo Fisher Scientific's Custom Services facility (Madison, WI). […] Fluidigm's 96.96 Dynamic ArrayTM (Fluidigm, Amsterdam, the Netherlands) technology was used for gene expression analyses by quantitative reverse transcription polymerase chain reaction (qRT-PCR, performed by Quintiles/Expression Analysis, Durham, NC)89. […]

[4] = read-out: Lipase C (LIPC), LIPC (gene 3990); assay: LTEA_HepaRG_LIPC: Life Technologies and Expression Analysis (LTEA) Assay for Lipase C (LIPC) using HepaRG (AID 2283514)
How it was run: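 In this multiplexed gene-expression screen, human HepaRG cultures received test chemicals for 48 h across eight concentrations with 100 uM highest, in duplicate. Values reflect LIPC mRNA induction or suppression versus DMSO vehicle, from normalized qRT-PCR.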

[5] = read-out: Lipoprotein lipase (LPL), LPL (gene 4023); assay: LTEA_HepaRG_LPL: Life Technologies and Expression Analysis (LTEA) Assay for Lipoprotein lipase (LPL) using HepaRG (AID 2283515)
How it was run: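 Concentration-response testing used half-log steps from 100 uM in 0.5% DMSO on human HepaRG cells, 48 h, duplicate wells. Phenobarbital 1 mM served as induction control; LPL mRNA was normalized to ACTB, GAPDH, POLR2A.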

[6] = read-out: MicroRNA 122 (MIR122), gene 406906; assay: LTEA_HepaRG_MIR122: Life Technologies and Expression Analysis (LTEA) Assay for MicroRNA 122 (MIR122) using HepaRG (AID 2283516); note: the transcript read is the microRNA miR-122
How it was run: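 qRT-PCR read-out (TaqMan, Fluidigm array), normalized to three housekeeping genes; HepaRG cells dosed 48 h at 8 concentrations up to 100 uM in 0.5% DMSO, duplicate; gain or loss fitted against DMSO baseline.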

[7] = read-out: matrix metalloproteinase-10 (MMP10), MMP10 (gene 4319); assay: LTEA_HepaRG_MMP10: Life Technologies and Expression Analysis (LTEA) Assay for matrix metalloproteinase-10 (MMP10) using HepaRG (AID 2283517)
How it was run: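 In differentiated HepaRG cultures kept in 0.5% DMSO, test chemicals act for 48 h over an eight-point range with a top dose of 100 uM. Expression is then quantified by TaqMan RT-PCR against ACTB, GAPDH and POLR2A.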

MYC, MYC (gene 4609) = assay: LTEA_HepaRG_MYC: Life Technologies and Expression Analysis (LTEA) Assay for MYC using HepaRG (AID 2283518)
How it was run: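 MYC transcript changes, up or down relative to 0.5% DMSO, from TaqMan qRT-PCR normalized to three housekeeping genes. Human HepaRG cultures received chemicals for 48 h at eight half-log concentrations up to 100 uM, in duplicate.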

[8] = read-out: matrix metalloproteinase-3 (MMP3), MMP3 (gene 4314); assay: LTEA_HepaRG_MMP3: Life Technologies and Expression Analysis (LTEA) Assay for matrix metalloproteinase-3 (MMP3) using HepaRG (AID 2283519)
How it was run: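 Human liver HepaRG cultures received chemicals (top concentration 100 uM, 0.5% DMSO) for 48 h in duplicate. MMP3 mRNA induction or loss was then assessed via TaqMan qRT-PCR with housekeeping-gene normalisation.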

[9] = read-out: Paternally Expressed 10 (PEG10), PEG10 (gene 23089); assay: LTEA_HepaRG_PEG10: Life Technologies and Expression Analysis (LTEA) Assay for Paternally Expressed 10 (PEG10) using HepaRG (AID 2283520)
How it was run: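 qRT-PCR read-out: PEG10 mRNA normalised to three housekeeping genes, fitted bidirectionally against 0.5% DMSO vehicle. HepaRG cells received test chemicals for 48 h in serum-free induction medium, 8 points, top 100 uM, half-log steps.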

Measured: outcome

CS(=O)(=O)OCCCCOS(C)(=O)=O
inactive: all assays above
